The labels stand for the following.
B1: ENSMUSG00000058297.288|Spock2 (ssRNA)
RNA: GGGAGUUCUACAGUCCGACGAUCGCUUCGAUAUCCGCAUGCUAAGAGAGAGAGAGAGAGAGAGAGAGAGAGAGAAAGAGAGAGAGAAUGAGAGAGAAUGAGAGAGAGAAUACCCGAGGGCCACCCUGAUGCCCAGGAAGAGUGAGGGCAGCCCCCUGUGUGGUGGAAGAGGCUGGGCAGCUAGCUACUGGGGACCUUGUGCUGAGGCUUCCAGGACAAAGCCCCAGUCUGGCUCUCCCCCAGCCUCUCAGGGGCACUGGCUGGUCACAUCCACUGAGUAUUGAUCGGUUGGACUUUAGGGAAGCUCUUGCGGUCGCACUAGUGUGGAAUUCUCGGGUGUCAAGG
B2: ENSMUSG00000058297.291|Spock2 (ssRNA)
RNA: GGGAGUUCUACAGUCCGACGAUCGCUUCGAUAUCCGCAUGCUAAGAGAGAGAGAGAAAGAGAGAGAGAAUGAGAGAGAAUGAGAGAGAGAAUACCCGAGGGCCACCCUGAUGCCCAGGAAGAGUGAGGGCAGCCCCCUGUGUGGUGGAAGAGGCUGGGCAGCUAGCUACUGGGGACCUUGUGCUGAGGCUUCCAGGACAAAGCCCCAGUCUGGCUCUCCCCCAGCCUCUCAGGGGCACUGGCUGGUCACAUCCACUGAGUAUUGAUCGGUUGGACUUUAGGGAAGAGCCUCCUCCUUCCCAUUCUCUUGCGGUCGCACUAGUGUGGAAUUCUCGGGUGUCAAGG
B3: ENSMUSG00000058297.298|Spock2 (ssRNA)
RNA: GGGAGUUCUACAGUCCGACGAUCGCUUCGAUAUCCGCAUGCUAAGAGAAUACCCGAGGGCCACCCUGAUGCCCAGGAAGAGUGAGGGCAGCCCCCUGUGUGGUGGAAGAGGCUGGGCAGCUAGCUACUGGGGACCUUGUGCUGAGGCUUCCAGGACAAAGCCCCAGUCUGGCUCUCCCCCAGCCUCUCAGGGGCACUGGCUGGUCACAUCCACUGAGUAUUGAUCGGUUGGACUUUAGGGAAGAGCCUCCUCCUUCCCAUUCCUUUCUGCCACCCUGGAAUGGCCACCUUAAUCGUCAUCUCCCUCUUGCGGUCGCACUAGUGUGGAAUUCUCGGGUGUCAAGG
B4: ENSMUSG00000058297.285|Spock2 (ssRNA)
RNA: GGGAGUUCUACAGUCCGACGAUCGCUUCGAUAUCCGCAUGCUAUGUGUGUGUGUGAGAGAGAGAGAGAGAGAGAGAGAGAGAGAGAGAGAGAAAGAGAGAGAGAAUGAGAGAGAAUGAGAGAGAGAAUACCCGAGGGCCACCCUGAUGCCCAGGAAGAGUGAGGGCAGCCCCCUGUGUGGUGGAAGAGGCUGGGCAGCUAGCUACUGGGGACCUUGUGCUGAGGCUUCCAGGACAAAGCCCCAGUCUGGCUCUCCCCCAGCCUCUCAGGGGCACUGGCUGGUCACAUCCACUGAGUAUUGAUCCUCUUGCGGUCGCACUAGUGUGGAAUUCUCGGGUGUCAAGG
B5: ENSMUSG00000031028.158|Tub (ssRNA)
RNA: GGGAGUUCUACAGUCCGACGAUCGCUUCGAUAUCCGCAUGCUAUGCCAGCAUGCCAUGAUCAGUGAGGGCUGUGUGCCAUGCUUAGGGGGAUGGCGCAGGGUGAGGGGAGCAGAGGAUAUUUUAGGGCCACAAGAGCUCAGAGGUAGCGGACCUCUGUGUGGUUCACCAACAGCAAUGCUGAUCCCUGAGUAUAGGGCACAUGUCUCUUGGUUACCUCACUGGUUAAUGGCAGAGUUGAGAACCUCAAAUUCUUUUGUUCCUACUGUUGCCCAGAAACUAGACUCUCUGACCUGCUAGGGUCUCUCUUGCGGUCGCACUAGUGUGGAAUUCUCGGGUGUCAAGG
B6: ENSMUSG00000031028.505|Tub (ssRNA)
RNA: GGGAGUUCUACAGUCCGACGAUCGCUUCGAUAUCCGCAUGCUACUGGGAAGACAGGAGUCGGAAGCCAAGGUGUGUGGCAACAGUCUGGAAGAGAGCUUUUGGUAAUCAUACCGUCUUCAGUGACAAGGCAACAAUGCUGUAAAGUGGGUUUGUUUGGUUUUGUUUUUUCUUUCUCUUUUAUGGAAAUGGCAGGUCUAUUUGCCUCAAACGUUAUGUAGAAGUAGUUCUAAGUUUAACAAGCAAUAGAGAUGACUGCUUAGCUAGGAUCUGCAGGGAGCUCUGCUCUGCAAGCACAACACCUGCUCUUGCGGUCGCACUAGUGUGGAAUUCUCGGGUGUCAAGG
B7: ENSMUSG00000090935.538|Synj2bp|26:32 (ssRNA)
RNA: GGGAGUUCUACAGUCCGACGAUCGCUUCGAUAUCCGCAUGCUAAAUGGCAAGGAGGAUAAAACACUGUACACACAUGUAUUGUUGAUCUAAAUAAAAAAUAUCAUUGGUAGAAGUUUUACUUUGGUUGAUAAGGAUUCUGAUAACAUUUGGGUCUCCUUAGGAAAGAAACACUUAACUAAAACAUUUAAGUUUUAGGCAAAUACUGUAAUAUUUCACUCUUAGUUAUAUGAAAACUAAAUGAGAUGUUGAGAAUCUAUAUAGAUUAUUCAAAUUUUAUGUUUCUUAUAGACUGACUCAAAUAUCUCUUGCGGUCGCACUAGUGUGGAAUUCUCGGGUGUCAAGG
B8: ENSMUSG00000061578.246|Ksr2 (ssRNA)
RNA: GGGAGUUCUACAGUCCGACGAUCGCUUCGAUAUCCGCAUGCUACAGAACCUUCUCACCCCUUUGCAAAGCUCUUGCCGUCUGCACCCGGGACCCCGGGACCCACACAAGUUGUCCCCAUGUGAACAUCCUGCCUCUCCUGGUGACAUCUGUCUCUGGCUCAGCUUCUCUGCCUCUUACAGACAGUUUCCCUGUACAUUUGCUUAUGGCCCUGGGCUCCAGAGUCGCUGAAGACCACUCUCCACAGCAGCUGUAACCCCAUCUAACAAGCCCUGUUCUGGAUAUAUCUCUGUGGCCAGGGCUGGCUCUUGCGGUCGCACUAGUGUGGAAUUCUCGGGUGUCAAGG
B9: ENSMUSG00000061578.893|Ksr2 (ssRNA)
RNA: GGGAGUUCUACAGUCCGACGAUCGCUUCGAUAUCCGCAUGCUAGGCCAUCAGGGCCCCAUUCUGAGGUCCUGGGACACUACCCAAACCCUAGCACUCUCCCAGUGACUCUCCUAUGAGUACAUAUGCCAUCCUGCUUCCUUUGUGGCAAAACCCUGGGUCACCCAGAGACAGAUUUCCCAGAAUCCCUGGGCCACUUCUCAAUUCUACCCAUGACAGACAUGUCCCAUCCAUGAGCCCAGAUAGUCAAAGACUUCAGCACAAGGGUGUUUAGAGUAGGCAGUGUGGAAGUAUCAAUAAGGUUACUCUUGCGGUCGCACUAGUGUGGAAUUCUCGGGUGUCAAGG
B10: ENSMUSG00000061578.293|Ksr2 (ssRNA)
RNA: GGGAGUUCUACAGUCCGACGAUCGCUUCGAUAUCCGCAUGCUAUAAGCAUCUUAGAGUUUCUCUUUUCUCUUUAAUUGCAUCAGGACCCCUUUGGUCCAUGUACCCCGGUCUCUGUCACAUGCCUUUGUAUCUUGGAGGAAGUAAGAGAGGAGAGAGCCAGGGAGGGCUGAAGCUCUGGGACCCUGAAGUGUCCCCCGGGAACUGGGACUCACUCAUCUUCUCCUGUUUGUAGCUCAAUGACCCAGUGGGUCACAGUUCUAGGCGCUCCAAGGAAGCCAGGGGAGGGGGACUCCUCAGGAAGGCUCUUGCGGUCGCACUAGUGUGGAAUUCUCGGGUGUCAAGG
B11: ENSMUSG00000042529.251|Kcnj12 (ssRNA)
RNA: GGGAGUUCUACAGUCCGACGAUCGCUUCGAUAUCCGCAUGCUAAAUUUCUAAUCUAGGAGAUUCCCCUAGGACCCGCUGCAGAGGCAUGGGCUCCUCUGUGGUCCUGGCCAGACCUCUGCCCCCAAAUCUCACUGACUGUUCUAGCCUUGGCCUUGGGGCCUAAGGGUGCAUUCAGCCUGGGUGUGCUUACCUGCCACUCACCUCUCUAUCUAGUUGUCGAGUCUAGGGAAGGGCAGAGGGUGGGUCCUGGCCACUGGGUGCCACUGUGGGAGCCGGGGCACCUGUCAUUCUUUCUGAGUAGGCUCUUGCGGUCGCACUAGUGUGGAAUUCUCGGGUGUCAAGG
B12: ENSMUSG00000031028.344|Tub (ssRNA)
RNA: GGGAGUUCUACAGUCCGACGAUCGCUUCGAUAUCCGCAUGCUAGGUUGACAAGUUUAAGGUUGAACAGGCUGAUUUCUGGAAUCUCAUGAGUGGAGGGGACCCUGGUGGUUAAGAGCGGAACUGGAAGCACAAUGGAAAACUCUUGGACUCUGCUCUCUGCUUUACCACACACAAAAAAGAGGGUUCUUGGCUAUUUGAAUAUAAAGUUGGUAGCACCAGGAAAUAGGCUGAACUUUGUAGCCCACUGUGGAAAGGAGCAGCCUCAGCACAAACCCCUCUGUCGGGCCCUGAGUGACAAGACCCUCUUGCGGUCGCACUAGUGUGGAAUUCUCGGGUGUCAAGG
B13: ENSMUSG00000058297.296|Spock2 (ssRNA)
RNA: GGGAGUUCUACAGUCCGACGAUCGCUUCGAUAUCCGCAUGCUAAGAGAAUGAGAGAGAGAAUACCCGAGGGCCACCCUGAUGCCCAGGAAGAGUGAGGGCAGCCCCCUGUGUGGUGGAAGAGGCUGGGCAGCUAGCUACUGGGGACCUUGUGCUGAGGCUUCCAGGACAAAGCCCCAGUCUGGCUCUCCCCCAGCCUCUCAGGGGCACUGGCUGGUCACAUCCACUGAGUAUUGAUCGGUUGGACUUUAGGGAAGAGCCUCCUCCUUCCCAUUCCUUUCUGCCACCCUGGAAUGGCCACCUUACUCUUGCGGUCGCACUAGUGUGGAAUUCUCGGGUGUCAAGG
B14: ENSMUSG00000058297.294|Spock2 (ssRNA)
RNA: GGGAGUUCUACAGUCCGACGAUCGCUUCGAUAUCCGCAUGCUAAGAGAGAAUGAGAGAGAAUGAGAGAGAGAAUACCCGAGGGCCACCCUGAUGCCCAGGAAGAGUGAGGGCAGCCCCCUGUGUGGUGGAAGAGGCUGGGCAGCUAGCUACUGGGGACCUUGUGCUGAGGCUUCCAGGACAAAGCCCCAGUCUGGCUCUCCCCCAGCCUCUCAGGGGCACUGGCUGGUCACAUCCACUGAGUAUUGAUCGGUUGGACUUUAGGGAAGAGCCUCCUCCUUCCCAUUCCUUUCUGCCACCCUGGACUCUUGCGGUCGCACUAGUGUGGAAUUCUCGGGUGUCAAGG
B15: ENSMUSG00000058297.295|Spock2 (ssRNA)
RNA: GGGAGUUCUACAGUCCGACGAUCGCUUCGAUAUCCGCAUGCUAAAUGAGAGAGAAUGAGAGAGAGAAUACCCGAGGGCCACCCUGAUGCCCAGGAAGAGUGAGGGCAGCCCCCUGUGUGGUGGAAGAGGCUGGGCAGCUAGCUACUGGGGACCUUGUGCUGAGGCUUCCAGGACAAAGCCCCAGUCUGGCUCUCCCCCAGCCUCUCAGGGGCACUGGCUGGUCACAUCCACUGAGUAUUGAUCGGUUGGACUUUAGGGAAGAGCCUCCUCCUUCCCAUUCCUUUCUGCCACCCUGGAAUGGCCCUCUUGCGGUCGCACUAGUGUGGAAUUCUCGGGUGUCAAGG

The full ranking holds about 9,900 sequences; the median of “r (bound/input frequency ratio)” is about 0.7, and the highest 2% start at about 6.5. The sample holds the highest values, similar sequences and a random draw of the others, so the mix is not that of the screen.

The assay deals with TDP-43 (Homo sapiens, UniProt Q13148 1-414). In words: RNA Bind-n-Seq with designed 260-mer pool; 25 mM Tris-HCl, 150 mM KCl, 3 mM MgCl2, BSA (printed 500 mg/mL), 20 units/mL SUPERase IN; pH not stated; 500 nM RNA pool, 1 h, 4 C; TDP-43 5, 50, 500 nM; high values mean tight binding. The settings on record: protein: recombinant; tags: SBP (GST cleaved off with PreScission; pGEX-GST-SBP). The method in brief: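 Binding (R) is the ratio of each oligo's mapped-read-normalized abundance in the bound fraction to its abundance in the input. To obtain it, SBP-tagged recombinant TDP-43 (5, 50 or 500 nM) on streptavidin beads was incubated with 500 nM of an in vitro-transcribed 260-nt 3′ UTR oligo pool for 1 h at 4 °C in 25 mM Tris-HCl, 150 mM KCl, 3 mM MgCl2, BSA and SUPERase IN. The RNA retained after washing was released with biotin, then reverse transcribed, amplified by PCR and sequenced.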
Sequence of TDP-43 (Q13148 whole entry): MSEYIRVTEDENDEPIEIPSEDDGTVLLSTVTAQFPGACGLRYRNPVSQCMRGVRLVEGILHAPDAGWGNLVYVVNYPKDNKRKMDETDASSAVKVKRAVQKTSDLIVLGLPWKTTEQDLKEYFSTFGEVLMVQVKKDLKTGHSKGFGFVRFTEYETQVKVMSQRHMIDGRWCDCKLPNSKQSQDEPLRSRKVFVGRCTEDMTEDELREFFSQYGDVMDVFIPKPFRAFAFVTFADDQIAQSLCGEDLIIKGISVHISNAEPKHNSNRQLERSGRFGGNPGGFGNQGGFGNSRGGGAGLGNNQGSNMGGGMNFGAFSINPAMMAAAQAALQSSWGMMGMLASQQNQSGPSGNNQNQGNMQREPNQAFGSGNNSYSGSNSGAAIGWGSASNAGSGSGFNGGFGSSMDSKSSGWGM
As to B1, the binding signal is 7.62 R (bound/input frequency ratio).

Regarding B2, the binding signal is 8.35 R (bound/input frequency ratio). With B3, the binding signal was 3.7 R (bound/input frequency ratio). Then B4, with 7.21 R (bound/input frequency ratio); and B5, with 0.506 R (bound/input frequency ratio); and B6, with 0.58 R (bound/input frequency ratio). Then B7, with 0.0361 R (bound/input frequency ratio). For the molecule B8, the binding signal is 0.544 R (bound/input frequency ratio).

As for B9, the binding signal is 0.438 R (bound/input frequency ratio). With B10 the figure was 0.535 R (bound/input frequency ratio); with B11, 0.996 R (bound/input frequency ratio); with B12, 0.993 R (bound/input frequency ratio).

With B13, the binding signal is 9.19 R (bound/input frequency ratio).

Regarding B14, the binding signal is 2.14 R (bound/input frequency ratio). Then B15, with 3.63 R (bound/input frequency ratio).

Values taken from publication PMC12864922, “TDP-43 directly inhibits mRNA accumulation in neurites through modulation of mRNA stability”.
